“And” between values parts separate entries of the source, which are not always exact repeats. Identical values can stand only once. Hit rate of the full screen: of about 5,500 compounds, about 2,000 (36%) were called active. Not shown: some 18% with an inconclusive outcome. Cut-off read from the data, not from the text of the source: active = normalized growth mostly below about 0.91 (no sharp cut-off); inconclusive = no clear call, values can overlap the other calls; inactive = mostly above about 0.92. Some of the results follow.
Assay: chemical genetic growth profiling, strain panel (AID 1159580);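 note: tested at 20 µM; growth read once vehicle control cultures reached saturation at 30 °C; 1 = growth at the plate median or of vehicle wells; lower values mean less growth of the strain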
Details: S. cerevisiae deletion strains, growth OD

Measured: normalized growth

CC(=O)OCC1=C(C(=O)O)N2C(=O)[C@@H](NC(=O)Cc3cccs3)[C@H]2SC1
inactive: locus YAL013W, strain DEP1, stronger effect = lower value 0.991 | locus YAL021C, strain ccr4, stronger effect = lower value 1.03 | locus YAL026C, strain drs2, stronger effect = lower value 0.991 | locus YAL030W, strain snc1, stronger effect = lower value 1.02 | locus YBL061C, strain skt5, stronger effect = lower value 1.03 | locus YBR009C, strain hhf1, stronger effect = lower value 0.974 | locus YBR021W, strain FUR4, stronger effect = lower value 1.01 | locus YBR023C, strain chs3, stronger effect = lower value 1.03 | locus YBR171W, strain sec66, stronger effect = lower value 1.02 | locus YBR229C, strain ROT2, stronger effect = lower value 0.948 | locus YBR231C, strain swc5, stronger effect = lower value 0.988 | locus YBR279W, strain paf1, stronger effect = lower value 0.987 | locus YCL011C, strain gbp2, stronger effect = lower value 0.973 | locus YCL016C, strain dcc1, stronger effect = lower value 0.986 | locus YCL029C, strain bik1, stronger effect = lower value 0.984 | locus YCL069W, strain vba3, stronger effect = lower value 1.01 | locus YCR088W, strain abp1, stronger effect = lower value 1.01 | locus YDL005C, strain med2, stronger effect = lower value 1.03 | locus YDL035C, strain GPR1, stronger effect = lower value 0.96 | locus YDL040C, strain nat1, stronger effect = lower value 1.02 | locus YDL074C, strain BRE1, stronger effect = lower value 0.993 | locus YDL101C, strain DUN1, stronger effect = lower value 0.989 | locus YDL134C, strain PPH21, stronger effect = lower value 0.959 | locus YDL185W, strain tfp1, stronger effect = lower value 0.965 | locus YDL192W, strain arf1, stronger effect = lower value 0.977 | locus YDR001C, strain nth1, stronger effect = lower value 1.02 | locus YDR069C, strain doa4, stronger effect = lower value 1.03 | locus YDR101C, strain arx1, stronger effect = lower value 0.972 | locus YDR137W, strain rgp1, stronger effect = lower value 0.962 | locus YDR150W, strain NUM1, stronger effect = lower value 0.983 | locus YDR159W, strain sac3, stronger effect = lower value 1.05 | locus YDR162C, strain NBP2, stronger effect = lower value 0.948 | locus YDR195W, strain ref2 1.04 | locus YDR297W, strain sur2, stronger effect = lower value 1.02 | locus YDR318W, strain mcm21, stronger effect = lower value 0.991 | locus YDR334W, strain swr1, stronger effect = lower value 0.986 | locus YDR335W, strain msn5, stronger effect = lower value 0.99 | locus YDR388W, stronger effect = lower value 0.981 | locus YDR392W, strain spt3, stronger effect = lower value 0.959 | locus YDR502C, strain sam2, stronger effect = lower value 0.997 | locus YEL003W, strain gim4, stronger effect = lower value 1 | locus YEL037C, strain rad23, stronger effect = lower value 1 | locus YEL061C, strain CIN8 (second series), stronger effect = lower value 1.01 | locus YEL061C, strain CIN8, stronger effect = lower value 0.984 | locus YER015W, strain faa2, stronger effect = lower value 0.972 | locus YER016W, strain bim1, stronger effect = lower value 0.987 | locus YER110C, stronger effect = lower value 0.972 | locus YER111C, strain swi4, stronger effect = lower value 0.995 | locus YER155C, strain BEM2 (second series), stronger effect = lower value 1 | locus YER155C, strain BEM2, stronger effect = lower value 1 | locus YER167W, strain BCK2, stronger effect = lower value 0.986 | locus YFR010W, strain ubp6, stronger effect = lower value 1.01 | locus YGL078C, strain dbp3, stronger effect = lower value 0.987 | locus YGL086W, strain mad1, stronger effect = lower value 0.979 | locus YGL167C, strain pmr1, stronger effect = lower value 1.02 | locus YGL173C, strain kem1, stronger effect = lower value 0.987 | locus YGL227W, strain vid30, stronger effect = lower value 1.04 | locus YGL240W, strain doc1, stronger effect = lower value 1.06 | locus YGL248W, strain PDE1, stronger effect = lower value 1.01 | locus YGL253W, strain hxk2, stronger effect = lower value 1 | locus YGR135W, strain pre9, stronger effect = lower value 1.04 | locus YGR252W, strain gcn5, stronger effect = lower value 1.03 | locus YHR013C, strain ard1, stronger effect = lower value 1.03 | locus YHR027C, strain rpn1, stronger effect = lower value 0.994 | locus YHR030C, strain SLT2, stronger effect = lower value 0.977 and 0.94 | locus YHR079C, strain IRE1 (second series), stronger effect = lower value 0.995 | locus YHR079C, strain IRE1, stronger effect = lower value 0.976 | locus YHR094C, strain hxt1, stronger effect = lower value 0.982 | locus YHR129C, strain ARP1, stronger effect = lower value 0.984 | locus YHR142W, strain chs7, stronger effect = lower value 0.995 | locus YHR200W, strain rpn10, stronger effect = lower value 0.983 | locus YIL066C, strain RNR3, stronger effect = lower value 0.972 | locus YIL073C, strain SPO22, stronger effect = lower value 1.04 | locus YIL125W, strain kgd1, stronger effect = lower value 0.983 | locus YIR030C, strain dcg1, stronger effect = lower value 0.99 | locus YJL092W, strain hpr5, stronger effect = lower value 1.01 | locus YJL095W, strain BCK1 (second series), stronger effect = lower value 1 | locus YJL095W, strain BCK1, stronger effect = lower value 1.05 and 0.96 | locus YJL115W, strain asf1, stronger effect = lower value 1.02 | locus YJL129C, strain trk1, stronger effect = lower value 1.05 | locus YJL134W, strain LCB3, stronger effect = lower value 0.99 | locus YJL154C, strain vps35, stronger effect = lower value 1.02 | locus YJL164C, strain tpk1, stronger effect = lower value 0.972 | locus YJL166W, strain qcr8, stronger effect = lower value 0.996 | locus YJL168C, strain set2, stronger effect = lower value 0.986 | locus YJL187C, strain SWE1 (second series), stronger effect = lower value 1.01 | locus YJL187C, strain SWE1, stronger effect = lower value 1.01 | locus YJR043C, strain POL32, stronger effect = lower value 0.963 | locus YJR066W, strain TOR1, stronger effect = lower value 0.995 | locus YJR075W, strain HOC1, stronger effect = lower value 1 | locus YKL009W, strain mrt4, stronger effect = lower value 1 | locus YKL068W, stronger effect = lower value 0.977 | locus YKL085W, strain MDH1 (second series), stronger effect = lower value 0.966 | locus YKL085W, strain MDH1, stronger effect = lower value 0.966 | locus YKL160W, strain elf1, stronger effect = lower value 1.01 | locus YKR001C, strain vps1, stronger effect = lower value 0.986 | locus YKR026C, strain gcn3, stronger effect = lower value 1.04 | locus YKR091W, strain srl3, stronger effect = lower value 0.999 | locus YLL001W, strain dnm1, stronger effect = lower value 0.992 | locus YLL026W, stronger effect = lower value 1.02 | locus YLL041C, strain sdh2, stronger effect = lower value 1.02 | locus YLR027C, strain aat2, stronger effect = lower value 1.01 | locus YLR039C, strain RIC1, stronger effect = lower value 0.986 | locus YLR058C, strain SHM2, stronger effect = lower value 0.978 | locus YLR102C, strain apc9, stronger effect = lower value 0.987 | locus YLR113W, strain HOG1, stronger effect = lower value 0.971 | locus YLR221C, strain rsa3, stronger effect = lower value 0.996 | locus YLR258W, strain gsy2, stronger effect = lower value 1 | locus YLR262C, strain YPT6 (second series), stronger effect = lower value 1.01 | locus YLR262C, strain YPT6, stronger effect = lower value 0.937 | locus YLR268W, strain sec22, stronger effect = lower value 0.975 | locus YLR320W, strain mms22, stronger effect = lower value 0.978 | locus YLR330W, strain CHS5, stronger effect = lower value 0.99 | locus YLR342W, strain FKS1 (second series), stronger effect = lower value 1 | locus YLR342W, strain FKS1, stronger effect = lower value 0.992 | locus YLR357W, strain rsc2, stronger effect = lower value 0.991 | locus YLR370C, strain arc18, stronger effect = lower value 1 | locus YLR371W, strain rom2, stronger effect = lower value 0.998 | locus YLR384C, strain iki3, stronger effect = lower value 1.03 | locus YLR418C, strain cdc73, stronger effect = lower value 1.01 | locus YML016C, strain PPZ1, stronger effect = lower value 0.996 | locus YML032C, strain rad52, stronger effect = lower value 0.98 | locus YML120C, strain ndi1, stronger effect = lower value 1 | locus YML124C, strain tub3, stronger effect = lower value 0.985 | locus YMR058W, strain fet3, stronger effect = lower value 0.923 | locus YMR078C, strain ctf18, stronger effect = lower value 0.986 | locus YMR125W, strain sto1, stronger effect = lower value 1.03 | locus YMR129W, stronger effect = lower value 1.02 | locus YMR205C, strain PFK2, stronger effect = lower value 1.02 | locus YMR223W, strain ubp8, stronger effect = lower value 1.01 | locus YMR231W, strain pep5, stronger effect = lower value 1.01 | locus YMR263W, strain SAP30, stronger effect = lower value 0.998 | locus YMR307W, strain GAS1, stronger effect = lower value 0.898 | locus YNL067W, strain RPL9B, stronger effect = lower value 1.01 | locus YNL071W, strain lat1, stronger effect = lower value 0.994 | locus YNL183C, strain NPR1, stronger effect = lower value 0.919 | locus YNL209W, strain ssb2, stronger effect = lower value 1 | locus YNL233W, strain BNI4, stronger effect = lower value 1.03 | locus YNL248C, strain rpa49, stronger effect = lower value 0.993 | locus YNL250W, strain rad50, stronger effect = lower value 0.995 | locus YNL271C, strain bni1, stronger effect = lower value 1 | locus YNL298W, strain CLA4, stronger effect = lower value 0.979 | locus YNL307C, strain MCK1, stronger effect = lower value 0.988 | locus YNL322C, strain KRE1 (second series), stronger effect = lower value 1.01 | locus YNL322C, strain KRE1, stronger effect = lower value 0.989 | locus YNR049C, strain mso1, stronger effect = lower value 1.02 | locus YNR052C, strain pop2, stronger effect = lower value 0.985 | locus YOL006C, strain TOP1, stronger effect = lower value 1.13 | locus YOL012C, strain htz1 0.756 | locus YOL147C, strain pex11, stronger effect = lower value 0.986 | locus YOR001W, strain rrp6, stronger effect = lower value 1.02 | locus YOR061W, strain CKA2, stronger effect = lower value 0.968 | locus YOR069W, strain VPS5, stronger effect = lower value 0.987 | locus YOR070C, strain gyp1, stronger effect = lower value 0.995 | locus YOR080W, strain dia2, stronger effect = lower value 1.02 | locus YOR083W, strain WHI5, stronger effect = lower value 0.993 | locus YOR106W, strain vam3, stronger effect = lower value 0.981 | locus YOR136W, strain idh2, stronger effect = lower value 0.983 | locus YOR144C, strain elg1, stronger effect = lower value 0.988 | locus YOR184W, strain ser1, stronger effect = lower value 1 | locus YOR231W, strain MKK1, stronger effect = lower value 0.972 | locus YOR265W, strain rbl2, stronger effect = lower value 1.02 | locus YOR270C, strain vph1, stronger effect = lower value 0.925 | locus YOR290C, strain snf2, stronger effect = lower value 0.992 | locus YOR316C, strain cot1, stronger effect = lower value 0.973 | locus YPL051W, strain arl3, stronger effect = lower value 0.995 | locus YPL055C, strain LGE1, stronger effect = lower value 0.989 | locus YPL078C, strain atp4, stronger effect = lower value 1.02 | locus YPL106C, strain sse1, stronger effect = lower value 0.945 | locus YPL240C, strain hsp82, stronger effect = lower value 1.04 | locus YPL256C, strain CLN2, stronger effect = lower value 0.962 | locus YPR119W, strain clb2, stronger effect = lower value 0.984 | locus YPR141C, strain kar3, stronger effect = lower value 0.983 | locus YPR163C, strain tif3, stronger effect = lower value 0.984 | locus YPR167C, strain met16, stronger effect = lower value 0.997 | strain wtn01, stronger effect = lower value 1
